Compound activity (PubChem)
TAG inh: triacylglycerol accumulation inhibition; AID 651582; inhibition, % at 12.5 µM; actives 0.66% (n = 230,000); H9c2 cells, Nile Red lipid (TAG) fluorescence; cells loaded with 200 µM oleic acid;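 active = pattern-corrected inhibition of lipid staining of at least 50% with the nuclear-stain viability signal not falling by more than 50%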;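 note: 0% = DMSO wells and 100% = triacsin C control wells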
Cardio protect: protects H9c2 cardiomyocytes from peroxide injury; H2O2 injury protection, ATPLite, 2 h; protection from H2O2 cell death, % at 20 µM; actives 0.63% (n = 360,000); AID 588492;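 active = compounds giving at least 50% protection of heart cells from peroxide-induced death in the single-dose screen, raw or plate-pattern-corrected value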;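 note: 0% = DMSO wells with peroxide and 100% = DMSO wells without peroxide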
iPSC survival up: hiPSC single-cell survival enhancement | ATPlite luminescence; 100% = ROCK inhibitor wells, 0% = DMSO | survival enhancement, % at 20 µM | actives 0.044% (n = 360,000) | AID 602274; in the data active = survival enhancement above about 18%;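 note: cells exposed to compounds for 16 hours before the ATP read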
SKN-1 block: C. elegans SKN-1 inhibition; actives 0.49% (n = 360,000); C. elegans VP596 Pgst-4::GFP/RFP ratio, acrylamide-induced, 24 h; AID 624304; inhibition, % at 21.8 µM;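 active = interference check ratio from 0.5 to 1.5 plus GFP to RFP signal ratio inhibition reaching or exceeding a fixed threshold, cut at about 30% in these data, passing the limit was not always enough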
CRFR2-BP antag: blocks CRF-induced signaling of the CRF-BP/CRF-R2 complex. inhibition, % at 11.8 µM. HEK293 CRF-R2/CRF-BP, CRF-induced calcium fluorescence. actives 0.59% (n = 350,000);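 active = inhibition of the ligand-induced calcium signal above about 50% at the single tested concentration, limit read from the data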
CRFBP-R2 agonist: CRF-BP/CRF-R2 complex agonism | AID 588473 | activation, % at 13.2 µM | HEK293 CRF-R2/CRF-BP, calcium dye fluorescence (FLIPR); percent of saturating CRF peptide response | actives 0.46% (n = 350,000);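 active = activation of at least 50%, plus an integration ratio under a set limit after plate pattern correction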;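 note: plate controls were neutral control wells without compound for no effect and CRF at EC100 for full effect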
Numbers without * were called inactive; . = not tested or not shown. An excerpt weighted towards active compounds, which were near 2.5% of everything screened.

SMILES	TAG inh	Cardio protect	iPSC survival up	SKN-1 block	CRFR2-BP antag	CRFBP-R2 agonist
O=C1NC(=S)N(C2CC2)C(=O)/C1=C/c1ccc2c(c1)CCN2CCCCl	.	6	-2	41*	-9	8
O=C(Nc1ccc(Cl)c(Cl)c1)c1ccco1	8	6	0	42*	8	-1
C=CCNC(=S)Nc1ccc(OC(=O)Nc2ccc(Cl)c(Cl)c2)cc1	.	-12	-1	3	-3	2
Cc1sc2nc(COC(=O)Cc3ccccc3)[nH]c(=O)c2c1C	-9	53*	-2	-2	-2	0
C[C@H]1CC[C@@H]2[C@@H](C)[C@H]3[C@H](C[C@H]4[C@@H]5CC=C6C[C@@H](O[C@@H]7O[C@H](CO)[C@H](O)[C@H](O[C@@H]8O[C@H](CO)[C@@H](O)[C@H](O)[C@H]8O)[C@H]7O[C@@H]7O[C@@H](C)[C@H](O)[C@@H](O)[C@H]7O)CC[C@]6(C)[C@H]5CC[C@]34C)N2C1	.	-15	2	16	-22	67*
CN1CCN(/N=C/c2c(O)n(C)c(=O)n(C)c2=O)CC1	-3	-3	0	-1	15	-1
Cc1ccccc1NP(=O)(Oc1ccccc1F)Oc1ccccc1F	.	73*	1	-1	-14	0
COc1ccc(OC)c(-n2c(O)c(/C=C3\C=Nc4ccccc43)c(=O)[nH]c2=O)c1	.	24	0	34	-17	-1
CN1C(=O)/C(=C/c2ccc(N3CCCCCC3)o2)C(=O)NC1=S	-9	-4	-1	24	-34	45
COC(=O)C1C(O)CC2CCC1N2C (stereo unspecified)	.	-2	3	1	3	0
C=CCn1c(O)c(C(CC)=NCCC2=CCCCC2)c(=O)[nH]c1=O	4	-1	15	7	-18	-3
CCCCn1nnnc1C(c1ccnc2ccccc12)N1CCC2(CC1)C(=O)NCN2c1ccccc1 (stereo unspecified)	.	3	0	-4	.	.
C/C(CC(c1ccccc1)c1c(O)c2ccccc2oc1=O)=N\Nc1ccc([N+](=O)[O-])cc1[N+](=O)[O-] (stereo unspecified)	16	-6	0	-6	4	-2
Cn1cc(/C=C2\C(=O)NC(=O)N(c3ccccc3)C2=O)c2ccccc21	.	17	0	-5	-71	115*
CN(C(=O)Oc1ccc(C(=O)c2ccc(Cl)cc2)cc1)c1ccccc1	.	-5	-2	6	50*	9
CN1C(=O)/C(=C/c2ccc(Cl)s2)C(=O)NC1=S	.	-10	0	11	-29	2
CC(=O)N1CCC(N2CCCC(C(=O)c3cccc(Cl)c3)C2)CC1 (stereo unspecified)	-10	7	1	2	67*	2
O=[N+]([O-])c1ccc(Nc2ccccc2)cc1	.	-9	-2	51*	22	-1
CN1/C(=C\C=C2C(=O)NC(=O)NC2=O)C(C)(C)c2ccccc21	-6	17	0	0	-383	378*
COC(=O)C1=C(C(=O)OC)SC2(S1)C(C(=O)OC)=C(C(=O)OC)Sc1c2ssc1=O	127	-19	4	-22	-12	15
CS(=O)(=O)CCN1CC2CCCC(C2)C1	-2	0	1	-3	1	-1
Oc1ccc(CC2CC3CCN2CC3)cc1O (stereo unspecified)	2	11	-2	-3	9	-2
CNc1cc(Cl)c2nonc2c1[N+](=O)[O-]	79*	-20	48*	-4	75*	1
C=CCn1cc(C=C2C(=O)NC(=O)NC2=O)c2ccccc21	.	4	1	14	-21	14
NNCc1ccccc1	3	-6	0	0	26	-1
SMILES	TAG inh	Cardio protect	iPSC survival up	SKN-1 block	CRFR2-BP antag	CRFBP-R2 agonist
CC(O)C1C=CC=CC(=O)OC2CC3OC4C5OC5(C)C(O)CC4(COC(=O)C(O)C(C)CCO1)C2(C)C31CO1 (stereo unspecified)	113	2	-4	16	27	-3
O=C(N/N=C/c1c(O)n(CCC2=CCCCC2)c(=S)[nH]c1=O)c1ccccc1	.	66*	0	2	55*	1
CC(=O)N1N=C2C3CCN(CC3)C2C1c1cccc2ccccc12 (stereo unspecified)	-15	0	0	-6	-132	81*
C[C@@H]1CC2C3CC=C4C[C@@H](O)CC[C@]4(C)C3CC[C@]2(C)[C@H]1O (stereo partly specified)	-5	-8	3	-1	7	1
Cn1c(O)c(/C=C/C=Nc2ccccc2)c(=O)n(C)c1=O	.	23	3	0	-63	85*
CCC(C)(O)C(=O)OC1C(=O)OC2CC3C(C)=CC(O)C(O)C3(C)C3C4(O)OCC23C1C(C)C4O (stereo unspecified)	.	-6	0	25	.	.
CC(C)c1ccc(C(c2c(O)c3ccccc3oc2=O)c2c(O)c3ccccc3oc2=O)cc1	-5	-9	2	-4	64*	-3
Oc1ccc(C[C@H]2NCCc3cc(O)c(O)cc32)cc1O	.	57*	0	7	3	0
Cc1cccc(C)c1OC(=O)Cc1ccccc1	8	-4	-2	-11	-10	2
CN1C(=O)C(=Cc2ccc(N3CCOCC3)o2)C(=O)N(C)C1=S	-7	-5	-1	33	-201	239*
O=C1/C(=C\c2ccccc2)C2OCC=C3CN4CCC56c7ccccc7N1C5C2C3CC46 (stereo unspecified)	.	10	0	-6	-1	-1
COc1ccccc1N1CCN(Cc2c(F)cccc2Cl)CC1	.	-3	1	13	61*	0
C=C(CC1CC(O)[C@]2(C)OC3CC4OC5C[C@]6(C)O[C@]7(C)CCC8OC9C[C@]%10(C)OC%11C(C)=CC(=O)OC%11CC%10OC9C[C@@H](C)C8OC7CC6O[C@]5(C)C/C=C\C4OC3CC2O1)C(=O)O (stereo partly specified)	0	6	1	5	-4	2
CC1=CC2OC3CC4OC(=O)C=CC=CC(C(C)O)OCC(O)C5(C)OC5C(=O)OCC2(CC1O)C4(C)C31CO1 (stereo unspecified)	133	-1	-2	40*	-7	-2
COCCCn1c(-c2ccc(OC)cc2)cc(C(=O)NC2CCCCCCC2)c1C	.	6	-2	14	86*	-3
